In PubChem BioAssay AID1159580 (chemical genetic matrix, 2015):
Several values for one entry are separate records, joined by “and”; a condition that tells them apart may be missing. Equal values may be shown once. The campaign covered roughly 5,500 compounds. About 2,000 (36%) were called active. Not shown: some 18% with an inconclusive outcome. Rule as the data show it: active = normalized growth mostly below about 0.91 (no sharp cut-off); inconclusive = no clear call, values can overlap the other calls; inactive = mostly above about 0.92. This is one part of the list.

Experiment: chemical genetic growth profiling, strain panel (AID 1159580);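 also: tested at 20 µM; growth read once vehicle control cultures reached saturation at 30 °C; 1 = growth at the plate median or of vehicle wells; lower values mean less growth of the strain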
Details: S. cerevisiae deletion strains, growth OD

Measured: normalized growth

O=C(O)c1cc(=O)c2cccc(O)c2[nH]1
inactive: locus YAL013W, strain DEP1, active compounds read low 0.999 | locus YAL021C, strain ccr4, active compounds read low 0.995 | locus YAL026C, strain drs2, active compounds read low 1.03 | locus YAL030W, strain snc1, active compounds read low 1.01 | locus YBL061C, strain skt5, active compounds read low 1.02 | locus YBR009C, strain hhf1, active compounds read low 1 | locus YBR021W, strain FUR4, active compounds read low 1.03 | locus YBR023C, strain chs3, active compounds read low 1.03 | locus YBR171W, strain sec66, active compounds read low 1.03 | locus YBR229C, strain ROT2, active compounds read low 0.999 | locus YBR231C, strain swc5, active compounds read low 1.01 | locus YBR279W, strain paf1, active compounds read low 0.984 | locus YCL011C, strain gbp2, active compounds read low 1.02 | locus YCL016C, strain dcc1, active compounds read low 1.05 | locus YCL029C, strain bik1, active compounds read low 0.953 | locus YCL061C, strain MRC1, active compounds read low 1.02 | locus YCL069W, strain vba3, active compounds read low 1.01 | locus YCR088W, strain abp1, active compounds read low 1.02 | locus YDL005C, strain med2, active compounds read low 1.01 | locus YDL035C, strain GPR1, active compounds read low 1.02 | locus YDL040C, strain nat1, active compounds read low 1 | locus YDL074C, strain BRE1, active compounds read low 0.995 | locus YDL101C, strain DUN1, active compounds read low 0.988 | locus YDL134C, strain PPH21, active compounds read low 1.01 | locus YDL185W, strain tfp1, active compounds read low 0.959 | locus YDL192W, strain arf1, active compounds read low 0.985 | locus YDR001C, strain nth1, active compounds read low 1.01 | locus YDR069C, strain doa4, active compounds read low 1.03 | locus YDR101C, strain arx1, active compounds read low 0.977 | locus YDR137W, strain rgp1, active compounds read low 1.01 | locus YDR150W, strain NUM1, active compounds read low 0.97 | locus YDR159W, strain sac3, active compounds read low 0.981 | locus YDR162C, strain NBP2, active compounds read low 1 | locus YDR195W, strain ref2 1 | locus YDR297W, strain sur2, active compounds read low 1.01 | locus YDR318W, strain mcm21, active compounds read low 0.981 | locus YDR334W, strain swr1, active compounds read low 1.02 | locus YDR335W, strain msn5, active compounds read low 1.04 | locus YDR388W, active compounds read low 0.995 | locus YDR392W, strain spt3, active compounds read low 1.08 | locus YDR502C, strain sam2, active compounds read low 0.985 | locus YEL003W, strain gim4, active compounds read low 1.01 | locus YEL037C, strain rad23, active compounds read low 1.01 | locus YEL061C, strain CIN8 (second series), active compounds read low 1.02 | locus YEL061C, strain CIN8, active compounds read low 0.993 | locus YER015W, strain faa2, active compounds read low 1.02 | locus YER016W, strain bim1, active compounds read low 1.04 | locus YER110C, active compounds read low 0.974 | locus YER111C, strain swi4, active compounds read low 1.01 | locus YER155C, strain BEM2 (second series), active compounds read low 1.03 | locus YER155C, strain BEM2, active compounds read low 0.998 | locus YER167W, strain BCK2, active compounds read low 0.994 | locus YFR010W, strain ubp6, active compounds read low 1.01 | locus YGL078C, strain dbp3, active compounds read low 0.987 | locus YGL086W, strain mad1, active compounds read low 0.993 | locus YGL167C, strain pmr1, active compounds read low 1.01 | locus YGL173C, strain kem1, active compounds read low 1.01 | locus YGL227W, strain vid30, active compounds read low 1.01 | locus YGL240W, strain doc1, active compounds read low 0.999 | locus YGL248W, strain PDE1, active compounds read low 0.991 | locus YGL253W, strain hxk2, active compounds read low 1.03 | locus YGR078C, strain PAC10, active compounds read low 0.98 | locus YGR135W, strain pre9, active compounds read low 0.986 | locus YGR229C, strain SMI1, active compounds read low 1.02 | locus YGR252W, strain gcn5, active compounds read low 1.15 | locus YHR013C, strain ard1, active compounds read low 1.01 | locus YHR027C, strain rpn1, active compounds read low 1.03 | locus YHR030C, strain SLT2, active compounds read low 0.985 and 0.961 | locus YHR079C, strain IRE1 (second series), active compounds read low 0.985 | locus YHR079C, strain IRE1, active compounds read low 0.962 | locus YHR094C, strain hxt1, active compounds read low 0.964 | locus YHR129C, strain ARP1, active compounds read low 0.987 | locus YHR142W, strain chs7, active compounds read low 1.03 | locus YHR200W, strain rpn10, active compounds read low 0.984 | locus YIL066C, strain RNR3, active compounds read low 0.994 | locus YIL073C, strain SPO22, active compounds read low 0.949 | locus YIL125W, strain kgd1, active compounds read low 0.975 | locus YIR030C, strain dcg1, active compounds read low 0.99 | locus YJL092W, strain hpr5, active compounds read low 1.02 | locus YJL095W, strain BCK1 (second series), active compounds read low 1.03 | locus YJL095W, strain BCK1, active compounds read low 0.982 and 0.975 | locus YJL115W, strain asf1, active compounds read low 1.01 | locus YJL129C, strain trk1, active compounds read low 1.03 | locus YJL134W, strain LCB3, active compounds read low 0.992 | locus YJL154C, strain vps35, active compounds read low 1.01 | locus YJL164C, strain tpk1, active compounds read low 1.01 | locus YJL166W, strain qcr8, active compounds read low 0.996 | locus YJL168C, strain set2, active compounds read low 0.981 | locus YJL187C, strain SWE1 (second series), active compounds read low 0.95 | locus YJL187C, strain SWE1, active compounds read low 1.03 | locus YJR043C, strain POL32, active compounds read low 0.987 | locus YJR066W, strain TOR1, active compounds read low 0.928
